Pf growth 96h – P. falciparum growth inhibition at 96 hours. actives 6.9% (n = 320,000). P. falciparum luciferase reporter growth, 96 h. AID 504834. Potency, µM (series often up to 28.7 µM), inactives show at the top dose activity change, negative = inhibition, hits mostly inhibitors; also: potency is read from the fitted curve at half-maximal effect; % is scaled to controls: 0 for no effect and ±100 for the full control effect
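Parasite growth measured via integrated firefly luciferase reporter in P. falciparum. Infected erythrocytes at 2% hematocrit, 0.05% parasitemia final were treated 96 hours at 37 C under 5% CO2, and luminescence was read.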
HCMV antiviral – blocks human cytomegalovirus replication; HFF cells, HCMV-luciferase reporter, 72 h; hits give low values; activity change, negative = inhibition, % at 57.5 µM; actives 4.5% (n = 410,000); in the data active = activity change below about -60%; inconclusive = no clear call, values can overlap the other calls; inactive = above about -39%; also: % is scaled to controls: 0 for no effect and ±100 for the full control effect
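HFF cells seeded 16 h at 37C, treated with compounds, infected with luciferase-reporter HCMV at MOI 1 PFU/cell; luciferase read at 72 h post infection, normalized to buffer-only and Salinomycin controls.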
HCV inhibitor – blocks hepatitis C virus | actives 3.4% (n = 340,000) | Potency, µM (titrated, usually from 41.8 µM), inactives show at the top dose activity change, negative = inhibition, most hits filed as inhibitors | Huh7.5.1 HCVcc-Cre infection, luciferase reporter, 44 h; also: potency is read from the fitted curve at half-maximal effect; % is scaled to controls: 0 for no effect and ±100 for the full control effect
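Luciferase read-out (15 sec integration) after a 15 min room-temperature substrate step quantifies HCVcc-Cre infection. Cells, 1,000 per well, had compound added 4 h post-plating, then virus at ~0.5 moi, and were cultured 44 h.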
Shiga inhibitor – blocks Shiga toxin action in Vero cells | Vero cells, Shiga toxin protein synthesis inhibition reporter | inhibition, % at 38.7 µM | actives 9.2% (n = 290,000); in the data active = inhibition mostly above about 28%, no sharp cut-off; inactive = mostly below about 43%; also: 0% is about no effect
Pf growth 48h – inhibits P. falciparum growth in the first generation, 48 h; P. falciparum luciferase growth in erythrocytes, 48 h; Potency, µM (titrated, usually from 28.7 µM), for inactives: at the top dose activity change, negative = inhibition, hits mostly inhibitors; actives 5.9% (n = 310,000); AID 504832; also: potency is read from the fitted curve at half-maximal effect; % is scaled to controls: 0 for no effect and ±100 for the full control effect
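Growth was read as firefly luciferase luminescence after a 48 h, 37 C, 5% CO2 exposure of compounds to reporter-bearing P. falciparum cultures (0.1% parasitemia, 2% hematocrit final) in Albumax-supplemented RPMI 1640.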
CHX counter – counter-screen hit for Shiga toxin inhibitors, cycloheximide. cell reporter, cycloheximide protein synthesis inhibition counterscreen. actives 12% (n = 300,000). max response, %; in the data active = max response mostly above about 13%, no sharp cut-off; inactive = mostly below about 14%; also: read at 38.3 µM for the half of the compounds with a filed dose; 0% is about no effect
* marks the source's active call; other numbers are inactive results; ? = inconclusive; nt = no result given; [ ] = remark or other dose. The list is not random: actives were taken first. Their share in the collection is about 21%. Unless noted, calls follow the shape of the dose curve; as a rule, active = well fitted inhibition curve with a large enough effect; inconclusive = small, poorly fitted or top-dose-only effect, or another doubt; inactive = no such curve, though single readings can be large or run the other way.

SMILES	Pf growth 96h	HCMV antiviral	HCV inhibitor	Shiga inhibitor	Pf growth 48h	CHX counter
CCOC(=O)N1CCN(C(=S)NC(=O)c2c(-c3c(Cl)cccc3Cl)noc2C)CC1	37.9%	-68.8*	11.7%	23.5	?	-1.2
CC(CNC(=O)c1cc(-c2ccccc2)n[nH]1)c1ccccc1 (stereo not drawn)	nt	10.6	nt	nt	nt	nt
CC(C)(C)[C@@H]1COC(=O)[C@@H](Cc2ccc(F)cc2)C/C=C\C[C@H](CC(=O)N(CCO)Cc2ccccc2)C(=O)N1	nt	57.3	?	nt	nt	nt
CCOc1ccc(CCNC(=O)Cn2nc(CC)n3c(cc4ccccc43)c2=O)cc1	nt	-1.9	nt	nt	nt	nt
CCOC(=O)C(CCc1ccccc1)NC(C)C(=O)N1Cc2ccccc2CC1C(=O)O (stereo not drawn)	-7.1%	nt	nt	nt	-4.2%	nt
c1ccc(-c2ccc(OCCCNC3CCCC3)cc2)cc1	2.7%	-21.2	11.2µM*	10.6	13.1µM*	10.6
NC(=O)c1c(NC(=O)c2ccncc2)sc2c1CCCCCC2	1.7%	-15.8	?	25.6	-12.2%	11.6*
CCc1nc2ccc(C(=O)N3CCN(c4cccc(C(F)(F)F)c4)CC3)cc2nc1CC	?	-1.1	-16.9%	-8.7	-17.0%	-7.4
CCOC(=O)c1cc(C#N)c(N2CCCNCC2)nc1C(F)(F)F	?	0.8	15.8µM*	-3.4	-29.6%	-4.0
COc1cc2c(cc1NC(=O)C(C)Sc1cccc[n+]1[O-])oc1ccccc12 (stereo not drawn)	172.9%	34.3	?	79.0*	202.4%	75.5*
CCC(NC(=O)CCc1nnc(-c2cc(C)on2)o1)C12CC3CC(CC(C3)C1)C2 (stereo not drawn)	8.6%	-21.9	21.2%	30.2	?	17.8*
COc1ccc(CCNc2nc3cc(OC)c(OC)cc3c3nc(-c4cccnc4)nn23)cc1OC	nt	-11.3	nt	nt	nt	nt
C=CCn1c(=O)/c(=C/c2ccc(O)cc2)s/c1=C(/C#N)c1nnc2n1CCCCC2	?	?	-22.6%	12.7	?	-1.8
CCN(CC)S(=O)(=O)c1ccc(N2CCOCC2)c(NC(=O)C(C)(C)C)c1	?	22.4	1.5%	-4.1	75.4%	6.2
CCOc1ccccc1CNc1nc2nc(C)cc(C)n2n1	nt	10.6	nt	nt	nt	nt
CCNS(=O)(=O)c1ccc(NC(=O)Nc2cc(C)ccc2OC)cc1	-6.6%	-15.1	12.6µM*	40.5	7.7%	-2.0
O=c1c2c3nc4ccccc4nc3n(CCN3CCOCC3)c2ncn1CCN1CCOCC1	nt	-26.9	8.2%	nt	nt	nt
COC(C/C=C\[C@H](O)[C@@H](C)OCc1ccccc1)OC	nt	-8.3	3.6%	nt	nt	nt
CCC(C)C(NC(=O)c1ccccc1NC(=O)c1ccco1)C(=O)NNC(=O)c1ccncc1 (stereo not drawn)	?	14.5	?	21.8	10.4µM*	-3.0
Cc1ccc(OCC(=O)Nc2ccc(N3CCN(S(C)(=O)=O)CC3)cc2)cc1C	-29.3%	12.5	15.4%	-5.3	-0.1%	-3.3
N#Cc1nc(COc2ccccc2F)oc1NCCc1ccccc1	?	0.5	?	56.9*	6.0%	27.2*
COc1cc(-c2cc(=O)c3c(O)c(OC)c(OC)cc3o2)cc(OC)c1O	2.8%	-15.5	?	-3.3	?	-2.2
CC1CCC(NC(=O)C2CCN(c3c4c(nc5ncnn35)CCC4)CC2)CC1 (stereo not drawn)	35.6%	nt	?	48.8*	?	19.9*
COc1cccc(CN2CCC2(C)C(=O)Nc2cccc(Oc3ccccc3)c2)c1OC (stereo not drawn)	nt	-60.8*	nt	nt	nt	nt
CCOc1ccc(NC(=O)c2cnn(-c3ccc(C)c(C)c3)c2C2CCN(C(=O)OC(C)(C)C)CC2)cc1	nt	2.4	nt	nt	nt	nt
SMILES	Pf growth 96h	HCMV antiviral	HCV inhibitor	Shiga inhibitor	Pf growth 48h	CHX counter
O=C(c1ccco1)N(CCC(c1ccccc1)c1ccco1)Cc1ccco1 (stereo not drawn)	?	11.5	24.7%	10.0	?	7.9
COC(=O)C(NC(=O)CNS(=O)(=O)c1ccc(Br)cc1)c1ccccc1 (stereo not drawn)	14.9%	-1.1	-20.6%	-6.1	10.4µM*	-2.3
CCCCNC(=S)NC(=O)c1ccccc1Br	-29.3%	-11.3	-0.5%	81.6*	7.6%	18.2*
CCOc1ccc(NC(=O)COc2ccc(C(=O)NC(C)c3ccc(S(N)(=O)=O)cc3)cc2OC)cc1 (stereo not drawn)	?	-16.0	-8.9%	nt	11.7µM*	nt
CCCn1cnc2c(cnn2-c2ccc(F)cc2)c1=O	5.5%	6.8	?	70.5*	298.4%	43.3*
N#C/C(=C\c1ccc2c(c1)OCCO2)C(=O)Nc1nccs1	5.3%	-15.0	6.1%	93.6*	0.0%	27.5
CC(C)CCOc1cccc(OCC(=O)Nc2ccncc2)c1	25.1%	-76.8*	?	-5.6	5.0%	-3.7
Cc1cc(NC(=O)CSc2nnc(-c3cccc(Cl)c3)o2)no1	2.94µM*	?	nt	-3.3	?	1.1
O=C(c1cc(-c2ccccc2)on1)N1CCN(c2ccccc2)CC1	103.6%	64.6	7.8%	-2.9	126.3%	2.0
CCOc1ccccc1NC(=O)Cn1nc(N2CCN(c3ccccc3)CC2)ccc1=O	nt	-28.9	nt	nt	nt	nt
CCCCn1c(=O)[nH]c(=O)c2c1nc(-c1ccc3ccccc3c1)n2CC	?	2.4	?	-13.7	-27.6%	1.5
CCOc1ccc(CNC(=O)C2CCCN(c3nc4c(C)cc(C)cc4s3)C2)cc1 (stereo not drawn)	nt	38.1	nt	nt	nt	nt
O=C(OCCN1CCCCC1)c1ccccc1Cl	nt	51.4	-1.2%	37.3	3.3%	29.2*
Cc1cccc(-c2c3c(nc4c2c(=O)n(C)c(=O)n4C)-c2ccccc2C3O)c1 (stereo not drawn)	nt	0.0	?	nt	nt	nt
COc1cc(N2CCCC2)c(OC)cc1/C=C(/C#N)c1cccc(F)c1	nt	nt	?	-16.4	10.4µM*	0.2
COC(=O)c1ccccc1NC(=O)NCCc1ccccc1OC	31.8%	-22.9	-1.4%	82.9*	154.1%	28.0*
Cc1nn(-c2ccc(F)cc2)c2sc(C(=O)N3CCCCCC3)cc12	37.8%	-8.1	14.1µM*	-15.0	16.7%	0.7
COc1cccc(OC)c1OC(=O)c1ccccc1	nt	-3.9	20.8%	nt	nt	nt
CCN(CC)C(=O)CC(c1ccc2c(c1)OCO2)c1c(OC)cc(OC)c2ccc(=O)oc12 (stereo not drawn)	10.4µM*	5.0	-1.4%	-3.7	8.28µM*	19.7
O=C1CS/C(=N/N=C\c2ccn[nH]2)N1	1.85µM*	-7.9	-1.6%	-3.1	-21.7%	0.3
Cc1c(C=O)c2cc(OCc3ccccc3)ccc2n1C	?	109.8	?	70.2*	10.0%	38.6*
Cc1ccc(S(=O)(=O)NCc2nc(-c3cccc(C)c3)no2)cc1	nt	-25.2	nt	nt	nt	nt
COC(=O)c1c(CSc2ccc(Cl)cc2)noc1C(=O)NCc1ccco1	-1.3%	7.9	-25.9%	11.9	6.0%	-0.7
